Molecules are shown by their SMILES. This is part of a sample that, as a whole, favours compounds with a hit. Of some 83,000 tested, about 20% had one in any assay.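 The endpoint reported here, percent growth, reads 100 for growth as untreated, 0 for no net growth and -100 for all cells dead.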 Calls of active or inactive are those of the source.

For the assay, the system named is LOX IMVI melanoma. In words: NCI-60 one-dose screen, 48 h (100 = growth as untreated, 0 = no growth, -100 = all killed). Conditions: 10 µM unless noted. Here is the method:
Growth inhibition of the LOX IMVI human tumor cell line is measured as a screen for anti-cancer activity. Cells are grown in 96 well plates and exposed to the test compound for 48 hours. Compounds are tested at a single concentration, which is 10^-5 M for most compounds. The reported endpoint is percent growth (GI% or GIPRCNT), where numbers from 0 - 100% represent growth inhibition, and numbers from -100% - 0 represent cell death. For example, a value of 40 represents 60% growth inhibition. A value of 0 means no net growth occurred over the course of the experiment. A value of -40 indicates 40% of cells at the beginning of the experiment died by the end of the experiment. A value of -100 means all cells are dead at the end of the experiment.
NCI-60 Human Tumor Cell Lines Screen was performed using the standard one-dose NCI protocol, which is described in more detail at https://dtp.cancer.gov/discovery_development/nci-60/default.htm.
Compounds with GIPRCNT values below 10 were considered active. Activity score was based on GIPRCNT using the following formula: […]
Score is 0 for GIPRCNT values of 100 or above, 50 for GIPRCNT values of 0, and 100 for GIPRCNT values of -100.
With `O=C(NNc1nc2cc(F)c(F)cc2n2cccc12)c1ccncn1`, the growth is 11.7% (inactive). The figure for `CCOC(=O)C1=C(C)Nc2nnc(Nc3ccccc3)n2C1c1ccccc1` (stereo not given) is 59.2% (inactive); for `COC1=C(c2ccccc2)C(=O)C(OC)=C(c2ccccc2)C1=O` it is 95.2% (inactive); for `CC1=C2C(=C[C@@](C)(COS(N)(=O)=O)[C@@H]2O)C(=O)[C@](C)(O)C12CC2` it is 77% (inactive).

As for `CCOC(=O)c1c(NC(=O)c2ccc(F)cc2F)sc2c1CCC(=O)C2`, the growth was 80.7% (inactive). For `CS(=O)(=O)c1ccc2c(c1)c1c(n2Cc2ccc(Cl)cc2)CCCC1` the value was 81.5% (inactive); for `Oc1ccc(CSc2nnc(-c3ccc(Oc4ccccc4)cc3)o2)c2cccnc12`, 19.8% (inactive).

Consider `CN(C)C(=O)C1=NC(CO)C(=O)N(c2ccc(Cl)cc2)N1` (stereo not given), for which the growth was 95.3% (inactive). For the molecule `Cc1cc(O)c(=O)cc2c1C[C@H]1CC(C)(C)/C=C/C[C@]3(C)Oc4cc(=O)c(O)cc(C)c4C[C@H]3C[C@H](O)[C@@]1(C)O2`, the growth was 6.81% (active). For `NC(N)=NS(=O)(=O)c1ccc(N=NC2C(=O)NN(c3ccccc3)C2=O)cc1` (stereo not given) the value was 96.6% (inactive); for `CC(C)(C)n1nnnc1C(Nc1nccs1)c1cc2cccc3ccc4cccc1c4c32` (stereo not given), 96.3% (inactive); for `COc1cc(NC2=C(Cl)C(=O)c3nc(C)ccc3C2=O)cc(OC)c1`, -82.6% (active). The figure for `O=C1Nc2ccc(Cl)cc2/C1=C/c1ccc(OCc2ccc(F)cc2)cc1` is 92.8% (inactive).

In the case of `CCN1C(=O)N(CC)C2C1NN=C1SC(c3ccccc3)=CC(=O)N12` (stereo not given), the growth is 40.1% (inactive). As to `Cc1cc(-c2ccc3nc(N)sc3c2)nc2ccc3[nH]ncc3c12`, the growth was 43.8% (inactive). The figure for `Oc1ccc(-c2nnc(SCc3ccc(O)c4ncccc34)o2)cc1` is 7.94% (active); for `COc1cc(O)c2c(c1)[C@H]1O[C@@H]1C[C@H](O)[C@H](O)C(=O)/C=C\C[C@H](C)OC2=O` it is 32.3% (inactive); for `CC1(COc2ccc3ncc(C#Cc4cncc(C(=O)Nc5cc(C(C)(C)C)on5)c4)n3n2)COC1` it is 11% (inactive). The figure for `COc1cc(/C=C2\SC(=O)NC2=O)ccc1OCC(=O)Nc1ccc(C(=O)/C=C/c2cc3ccccc3nc2Cl)cc1` is 81.6% (inactive). The figure for `COc1ccc(NC(=O)Cn2cc(CN3C(=O)c4ccc([N+](=O)[O-])cc4C3=O)nn2)cc1` is 97.7% (inactive); for `COc1ccc(NC(=O)[C@H](C)N)cc1C(=O)Nc1cccc(-c2cc(=O)c3c(OC)c(OC)c(OC)cc3o2)c1` it is 49.8% (inactive). Take `c1cncc(-c2cn3nc(-c4c[nH]c5ccccc45)sc3n2)c1`: the growth is 46.7% (inactive). For `O=c1c2c(O)cccc2oc2c3c(cc(O)c12)O[C@H]1OC=C[C@@H]31`, the growth was 87.4% (inactive). For `CC(=O)NC(C)(C)C(=O)N1CCC[C@H]1C(=O)NC(C)(C)C(=O)N[C@@H](C)C(=O)NC(C)(C)C(=O)N[C@@H](C)C(=O)N[C@@H](CCC(N)=O)C(=O)NC(C)(C)C(=O)N[C@H](C(=O)NC(C)(C)C(=O)NCC(=O)N[C@@H](CC(C)C)C(=O)NC(C)(C)C(=O)N1CCC[C@H]1C(=O)N[C@H](C(=O)NC(C)(C)C(=O)NC(C)(C)C(=O)N[C@@H](CCC(N)=O)C(=O)N[C@@H](CCC(N)=O)C(=O)N[C@H](CO)Cc1ccccc1)C(C)C)C(C)C` the value was 84.3% [4.25 µM] (inactive); for `CN1CCN(Cc2ccc(NC(=O)c3cncc(C#Cc4[nH]nc5ncncc45)c3)cc2C(F)(F)F)CC1`, 13% (inactive). The figure for `Cc1ccccc1NC1CC(=O)N(c2ccc(Cl)cc2Cl)C1=O` (stereo not given) is 94.4% (inactive). The figure for `Cn1c(SC(C(=O)Nc2ccc(F)cc2)c2ccccc2)nc2ccccc2c1=O` (stereo not given) is 102% (inactive); for `COc1ccc(NS(=O)(=O)c2ccc(-c3cnc(C4CC4)o3)cc2)cc1Cl` it is 39.5% (inactive). For the molecule `CCOC(=O)c1nn(-c2ccccc2)c(=O)c2c(N)c(C#N)c(-c3cccs3)cc12`, the growth is 73% (inactive). For `CCn1c2ccc(/C=N/NS(=O)(=O)CCN(C)C)cc2c2cc(/C=N/NS(=O)(=O)CCN(C)C)ccc21` the value was 98.6% (inactive); for `CCNC(=O)Oc1ccc(/C(=C(/C)c2ccc(Cl)cc2)c2ccc(OCCN3CCCC3)cc2)cc1`, 49.2% (inactive). Regarding `NCCN1CCN(c2nc(-c3ccccc3)nc3nc(-c4ccccc4)oc23)CC1`, the growth is -90.6% (active). For `N=c1c2cc(-c3ccccc3)oc2ncn1/N=C/c1ccccc1` the value was 66.3% (inactive); for `N/C(=N\OC(=O)CSc1nc2ccccc2s1)c1ccc(Cl)cc1`, 99.7% (inactive); for `Cn1cc(-c2nn3c(=O)cc(-c4ccccc4)nc3s2)c2cc(F)ccc21`, 59.3% (inactive).

For `CCCCCCNC(=O)Oc1ccc(/C(=C(/C)c2ccccc2)c2ccc(OCCN(C)C)cc2)cc1`, the growth was 13.8% (inactive). The figure for `Cc1cc(=O)n2nc(-c3cn(C)c4ccc(Cl)cc34)sc2n1` is 85.4% (inactive).

For `CN1C(=O)/C(=C/C=C/c2ccco2)SC1=S`, the growth is 75.5% (inactive).

Regarding `O=c1[nH]c2cc(Cl)ccc2n1C1CCN(c2ccc3nnc(Cl)n3n2)CC1`, the growth was 99.1% (inactive). The figure for `COCCOc1ccc(-c2csc(NC(C)=O)n2)cc1NS(=O)(=O)c1cccc2c(N(C)C)cccc12` is 98.4% (inactive).

For the origin of these results see PubChem BioAssay (NCI).
